High-throughput results from PubChem BioAssay.
TRHR ag – qHTS for Small Molecule Agonists and Allosteric Enhancers of Human TRH Receptor: Primary Screen for Agonists; Thyrotropin-releasing hormone receptor (Homo sapiens), P34981; TRHR cells, calcium flux fluo-8, FDSS agonist mode; activation, % at 2 µM; hit rate 0.18% among 360,000; in the data active = activation above about 30%; also: 0% is about no effect
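Read-out: compound-evoked intracellular calcium rise in TRHR cells, fluo-8 dye, kinetic FDSS fluorescence at 1 s/cycle following a 10-cycle baseline. Cells cultured overnight before dye loading (30 min–1.5 h, RT).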
TRPML1 agonist – qHTS for Agonists of the Human Mucolipin Transient Receptor Potential 1 (TRPML1) | activation, % (test concentration not listed) | TRPML1-expressing cells, Ca2+ dye fluorescence, FDSS | Mucolipin-1 (Homo sapiens), Q9GZU1 | hit rate 0.12% among 410,000; in the data active = activation above about 50%; inconclusive = mostly about 30% to 49%; also: 0% is about no effect
Target sequence (Q9GZU1 whole entry, looked up): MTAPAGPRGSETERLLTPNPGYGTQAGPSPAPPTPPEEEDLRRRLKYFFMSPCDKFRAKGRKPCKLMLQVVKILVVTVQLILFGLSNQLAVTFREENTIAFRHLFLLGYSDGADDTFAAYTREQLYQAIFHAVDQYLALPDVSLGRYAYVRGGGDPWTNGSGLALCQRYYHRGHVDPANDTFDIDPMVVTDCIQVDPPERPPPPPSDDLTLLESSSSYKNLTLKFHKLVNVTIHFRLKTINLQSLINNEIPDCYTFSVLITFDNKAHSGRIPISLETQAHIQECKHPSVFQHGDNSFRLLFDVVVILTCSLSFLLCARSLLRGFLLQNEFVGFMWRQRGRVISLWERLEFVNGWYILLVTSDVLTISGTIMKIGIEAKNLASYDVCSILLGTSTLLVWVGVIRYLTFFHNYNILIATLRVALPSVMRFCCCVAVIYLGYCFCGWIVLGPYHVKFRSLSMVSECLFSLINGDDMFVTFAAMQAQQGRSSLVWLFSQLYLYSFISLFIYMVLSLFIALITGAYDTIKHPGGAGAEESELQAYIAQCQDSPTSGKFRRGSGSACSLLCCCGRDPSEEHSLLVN
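Agonist activity was taken from a 110 s kinetic Ca2+ dye read on the FDSS after pinning compounds onto TRPML1-DL cells. The cells were seeded at 1,500/well with Tet inducer, incubated about 16 h, then dye-loaded at room temperature.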
TRHR PAM – qHTS for Small Molecule Agonists and Allosteric Enhancers of Human TRH Receptor: Primary Screen for Enhancers; Thyrotropin-releasing hormone receptor (Homo sapiens), P34981; TRHR cells, fluo-8 calcium fluorescence, EC20 TRH enhancement; enhancement, % at 2 µM; hit rate 0.66% among 360,000; in the data active = enhancement above about 30%; also: 0% is about no effect
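TRHR-expressing cells loaded with fluo-8 calcium dye were read kinetically (ex 480/em 530) during compound addition, then stimulated with an EC20 of TRH (10 nM final). Enhancement of the Gq-mediated intracellular calcium response was scored.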
TRPML1 blocker – qHTS for Inhibitors of the Human Mucolipin Transient Receptor Potential 1 (TRPML1) | Mucolipin-1 (Homo sapiens), Q9GZU1 | TRPML1-inducible cells, Ca2+ dye fluorescence, FDSS; hits give low values; inhibition of EC80 agonist-evoked calcium signal | activity change, negative = inhibition, % (test concentration not listed) | hit rate 0.02% among 390,000 | AID 624415, 2012; in the data active = activity change below about -50%; inconclusive = between about -30% and that limit;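 also: stimulus is agonist 54-4 at its EC80 concentration; % is scaled to controls: 0 for no effect and ±100 for the full control effect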
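Tet-induced TRPML1-DL cells loaded with Ca8 no-wash calcium dye were read kinetically on FDSS. Compound addition was followed by EC80 agonist 54-4 (4 uM final); inhibition was read over 110 s.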
GRP78 ERSR act – qHTS for Inducers of the Endoplasmic Reticulum Stress Response (ERSR) in Human Glioma: qHTS. U87-MG GRP78 promoter luciferase reporter, 16 h. Potency, µM, without a hit: at the highest dose activation, usual class: activators. hit rate 0.02% among 420,000. AID 602332, 2012; active = well fitted activation curve with a large enough effect; inconclusive = small, poorly fitted or top-dose-only effect; inactive = no such curve, though single readings can be large or run the other way; also: potency is read from the fitted curve at half-maximal effect; series mostly up to about 76 µM; % of control where 0% means no effect; nearly all actives have a fitted effect of over 35% in size
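ERSR induction read as luciferase luminescence (Bright-Glo, 10 min at room temperature) in stably transfected human U87-MG glioma cells exposed to compounds for 16 h, using GRP78 as sensor.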
* = called active by the depositor; ? = inconclusive; . = no result given; ! = repeats disagree. Sampled rows, rich in hits. Any-hit rate of the full collection: about 0.8%.

SMILES | TRHR ag | TRPML1 agonist | TRHR PAM | TRPML1 blocker | GRP78 ERSR act
O=C(c1cncs1)N(Cc1cc2cc3c(cc2nc1N1CCOCC1)CCC3)CC1CCCO1 (configuration not stated) | . | . | . | . | -4%
C=CCN1C(=O)c2cccc3c(N4CCCCC4)ccc(c23)C1=O | 34* | 55* | -1 | 2 | 4%
Cc1nnc2c3ccccc3nc(Nc3ccc(F)cc3Cl)n12 | 1 | 1 | 5 | 34 | 0%
CCc1c(-c2ccccc2)nc2nc(C)c(C)nn12 | 0 | 0 | 37* | 8 | 9%
Cc1cccc(NC(=O)c2ccc(CN3CC(=O)N4CCCCC4C3=O)cc2)c1C (configuration not stated) | 1 | 2 | 45* | 27 | -2%
Cn1nc(C(C)(C)C)c(NC(=O)c2cccs2)c1C(C)(C)C | 0 | 78* | 22 | -17 | -3%
COc1cc(CN2CCN(C(=O)c3ccc(-c4ccccc4)cc3)CC2)cc(OC)c1OC | 0 | 0 | 33* | -1 | 0%
O=C(NCC(=O)N1CCN(c2ccccc2)CC1)c1ccc(Cl)cc1 | -2 | 0 | 3 | -54* | 2%
O=C(c1ccccc1)c1c2c(cc3sc4ccccc4[n+]13)-c1cccc3cccc-2c13 | 79* | 54* | 22 | 7 | -2%
Cc1cc2c(s1)c1cnn(Cc3ccc(SC(F)(F)F)cc3)c(=O)c1n2C | 0 | . | -4 | . | .
COc1ccc2ccccc2c1CN1CCc2nnc(C(NS(C)(=O)=O)C(C)C)n2CC1 (configuration not stated) | . | . | . | . | -1%
O=C(CSc1nnc(Cn2c(=O)sc3ccccc32)n1-c1ccccc1)NCc1ccco1 | 0 | 2 | 40* | -6 | -1%
COc1ccc(C(=O)NCC2Cc3c(F)ccc(-c4nc(C)cnc4C)c3O2)cc1F (configuration not stated) | . | . | . | . | -5%
CCC(CO)N=CC1=C(O)CC(c2ccccc2)CC1=O (configuration not stated) | 0 | 1 | 32* | 5 | 0%
COc1ccc(-n2cc(-c3ccccc3)c3c(NCCc4ccc(OC)c(OC)c4)ncnc32)cc1 | 1 | 1 | -6 | -9 | -3%
COc1ccc2oc(C(=O)NCCN3CCOCC3)c(C)c2c1OC | 1 | 0 | 34* | -9 | -5%
COCC(=O)Nc1cc(C(=O)N[C@H]2CCCCNC2=O)c2c(c1)nc(-c1ccncc1)n2C | . | . | . | . | -2%
COC(=O)C1=C(C)N(Cc2ccccc2)C(=S)N[C@H]1c1ccccc1 | 2 | 65* | -1 | -22 | -5%
CCC(=O)c1ccc(OC(=O)Cc2ccc(OC)cc2)cc1 | 1 | 0 | 38* | 9 | -1%
O=C(Nc1ccccn1)c1ccc2c(c1)S(=O)(=O)c1ccccc1C2=O | 0 | 0 | 2 | 30 | -3%
Cc1sc2cc3c(c(C(=O)c4ccccc4)[n+]2c1C)-c1cccc2cccc-3c12 | 1 | 0 | -10 | -2 | -4%
COc1cccc2cc(-c3nc4ccccc4[nH]3)c(=O)oc12 | 0 | 0 | 4 | -5 | -1%
CCCCn1c(N)c(N(CC)C(=O)c2cccc(C)c2)c(=O)[nH]c1=O | 1 | 1 | 1 | 34 | 0%
CCC1C(=O)NCCN1Cc1ccc2c(c1)CN(Cc1cccn1-c1ccc(Cl)cn1)CCO2 (configuration not stated) | . | . | . | . | -3%
COC(=O)c1c(C)sc(-c2c(-c3ccc(F)cc3)[nH]c3[nH]c(=O)[nH]c(=O)c23)c1O | 56* | 9 | 8 | -2 | .
SMILES | TRHR ag | TRPML1 agonist | TRHR PAM | TRPML1 blocker | GRP78 ERSR act
COc1cc(=O)n2c(c1C(=O)N(C)Cc1nonc1C)CCN(Cc1cc(C)c(C)cc1C)CC2 | . | . | . | . | -3%
O=C(Nc1ccccc1)C1CC(=O)n2ncnc2N1 (configuration not stated) | 1 | 3 | -5 | 25 | -2%
COc1ccccc1-n1cnc2cc(NCc3ccccn3)ccc21 | -1 | 0 | -2 | -51* | -3%
CCN1CCCC1CNC(=O)c1cnn(-c2ncc3c(n2)-c2ccc(OC)cc2CC3)c1C1CC1 (configuration not stated) | . | . | . | . | -5%
O=C(c1ccc(Cl)cc1)C1CCCN(Cc2cccn2-c2cccnc2)C1 (configuration not stated) | 0 | 2 | 33* | 3 | -2%
CC(O)(COc1ccccc1)c1ccc2c(c1)CN(Cc1cccnc1)CCO2 (configuration not stated) | . | . | . | . | -4%
COc1ccc(OC)c(C(=O)NC(CC(N)=O)c2ccc(NCc3ccc(F)c(F)c3)c([N+](=O)[O-])c2)c1 (configuration not stated) | 0 | 0 | 36* | 59 | -3%
O=C(Nc1ccc(NC(=O)c2ccco2)cc1)c1ccco1 | 1 | 0 | 31* | -8 | 0%
CN1CCN(C(=O)c2ccc(Cl)cc2)CC1 | -1 | 0 | 33* | 4 | -4%
Cc1ccccc1C(=O)NC(C)c1nnc2n1CCN(Cc1ccnc3ccccc13)CC2 (configuration not stated) | . | . | . | . | -2%
O=C(Cc1ccccc1)Nc1sc2c(c1C(=O)Nc1ccccc1Cl)CCCCC2 | 0 | 2 | 33* | 22 | -3%
CCC1CN(CCNC(=O)C(C)(C)O)Cc2cc(OC)ccc2O1 (configuration not stated) | . | . | . | . | -1%
Cc1cnc(C)c(-c2cc(F)cc3c2OC(CNC(=O)Cc2c(C)noc2C)C3)n1 (configuration not stated) | . | . | . | . | 2%
O=C1c2ccccc2NC(c2cn[nH]c2-c2ccccc2)N1O (configuration not stated) | 0 | 2 | 2 | -58* | -2%
COc1ccc(C(C)N(C)Cc2nc(N3CCN(C(=O)c4ccco4)CC3)c3ccccc3n2)cc1 (configuration not stated) | . | . | . | . | 0%
CCN(CC)CCN(C(=O)c1ccco1)c1nc2c(C)c(C)ccc2s1 | -1 | 2 | 38* | 58 | -2%
CCC(=O)NC(/C=C/c1ccccc1)c1cc([N+](=O)[O-])c2cccnc2c1O (configuration not stated) | 0 | . | 32* | . | .
CCNC(=O)c1sc2ncnc(NCCCN3CCOCC3)c2c1C | . | . | . | . | -4%
Cc1ccc(Cn2c(=O)n(Cc3ccccc3)c(=O)c3oc4ccccc4c32)cc1 | 0 | 0 | 36* | 8 | -3%
COc1ccc(CN2CCN(C(C)=O)CC2)cc1OC1CCN(C(=O)c2ccc3ccccc3n2)CC1 | . | . | . | . | 2%
CCOc1ccc(CC(=O)NCCc2sc3nc(-c4ccc(F)cc4)nn3c2C)cc1 | 0 | 1 | 43* | 6 | 4%
CN(C)Cc1c(O)ccc2cc(-c3nc4ccccc4n3C)c(=O)oc12 | 23 | 7 | 40* | -10 | -1%
